# Assay results from PubChem BioAssay.
# The source made the active and inactive calls.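 Rule for the calls: active = inhibition above 50%; inactive = the rest.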
# Assay: HepG2 cytotoxicity, primary screen, cytotoxicity control for P. falciparum antimalarial project, cell-based, ATP luminescence (AID 2303);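 note: 0% = DMSO wells and 100% = digitonin-killed cells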
# Settings: HepG2 viability, 24-48 h, at 10 µM, hits give high values
row,SMILES,inhibition
1,CCN(CC)CCCNc1ncc2c(-c3ccc(NC(=O)Nc4cc(C(F)(F)F)ccc4F)cc3)nn(C)c2n1,81% (active)
2,CC(C)Cc1cn(-c2nc(C(=N)N)cs2)c2cc(Cl)ccc12,98% (active)
3,Oc1ccc2[nH]c(-c3cccs3)nc2c1CN1CCC(N2CCCC2)CC1,6% (inactive)
4,COc1ccc(N2CCN(c3nc(N)c4cc(OC)c(OC)cc4n3)CC2C)cc1 (stereo not given),8% (inactive)
5,Oc1c(Cl)cc(-c2ccccc2)cc1CNC1CCCCC1,5% (inactive)
6,O=C(Nc1ccc(F)cc1)N1CCCN(c2ccnc3cc(Cl)ccc23)CC1,7% (inactive)
7,Nc1cccc(CNCc2ccc(-c3cccc(-c4nc5ccccc5[nH]4)c3)cc2)c1,12% (inactive)
8,Cc1nc(Nc2ccc(F)cc2)nc(N2CCc3ccccc3C2C)c1CO (stereo not given),-9% (inactive)
9,CNCCNC(=O)C1Cc2c([nH]c3c(C)cccc23)C(c2ccc(Cl)c(Cl)c2)N1 (stereo not given),13% (inactive)
10,CCCc1cc(NCc2ccncc2)nc(Nc2ccc(F)cc2)n1,9% (inactive)
11,CCCCCn1c(Sc2ccc(C#N)c([N+](=O)[O-])c2)nnc1-c1cc(OC)cc(OC)c1,17% (inactive)
12,COc1cc(OC)c(NC(=O)COc2ccc(C)cc2)cc1Cl,-7% (inactive)
13,c1ccc(-c2cc(NCCCCCCCCNc3cc(-c4ccccc4)nc4ccccc34)c3ccccc3n2)cc1,36% (inactive)
14,Cn1nccc1C(=O)NCCNCc1ccc(-c2cccc(-c3nc4ccc(F)cc4[nH]3)c2)cc1,37% (inactive)
15,COc1cc(C=NNc2nc(Nc3ccccc3)nc(Nc3ccccc3)n2)ccc1OCc1ccccc1[N+](=O)[O-],8% (inactive)
